# ChEMBL document CHEMBL1961873, “Compounds: GSK PKIS; Assays: Nanosyn kinase panel” (2012)
# What was measured:
# [1] = target: RAF proto-oncogene serine/threonine-protein kinase (Homo sapiens) (UniProt P04049); details: at 1 µM;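 note: values are the mean percent inhibition of CRAF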
# [2] = target: T1, Interleukin-1 receptor-associated kinase 4 (Homo sapiens) (UniProt Q9NWZ3); details: at 0.1 µM
# T1 sequence (whole entry): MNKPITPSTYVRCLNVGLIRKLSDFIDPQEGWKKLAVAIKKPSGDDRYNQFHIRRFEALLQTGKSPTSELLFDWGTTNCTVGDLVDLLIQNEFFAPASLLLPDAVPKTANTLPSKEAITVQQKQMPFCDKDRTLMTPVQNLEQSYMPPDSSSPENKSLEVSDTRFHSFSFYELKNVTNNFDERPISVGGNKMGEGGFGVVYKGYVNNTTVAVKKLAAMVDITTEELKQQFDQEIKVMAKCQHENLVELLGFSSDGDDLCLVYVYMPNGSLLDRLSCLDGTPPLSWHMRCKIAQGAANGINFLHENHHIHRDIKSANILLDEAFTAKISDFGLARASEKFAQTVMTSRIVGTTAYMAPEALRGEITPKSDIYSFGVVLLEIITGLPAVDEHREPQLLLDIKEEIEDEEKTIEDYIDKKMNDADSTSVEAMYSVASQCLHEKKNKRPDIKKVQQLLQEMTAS
# [3] = target: T1, Interleukin-1 receptor-associated kinase 4 (Homo sapiens); details: at 1 µM
# [4] = target: Leucine-rich repeat serine/threonine-protein kinase 2 (Homo sapiens) (UniProt Q5S007); details: at 0.1 µM
# [5] = target: Leucine-rich repeat serine/threonine-protein kinase 2 (Homo sapiens) (UniProt Q5S007); details: at 1 µM
# [6] = system: Leucine-rich repeat serine/threonine-protein kinase 2 (Homo sapiens), Q5S007 [G2019S]; details: at 0.1 µM
# [7] = system: Leucine-rich repeat serine/threonine-protein kinase 2 (Homo sapiens), Q5S007 [G2019S]; details: at 1 µM
# Sequence of Leucine-rich repeat serine/threonine-protein kinase 2 (Homo sapiens), Q5S007 [G2019S] (Q5S007 whole entry G2019S): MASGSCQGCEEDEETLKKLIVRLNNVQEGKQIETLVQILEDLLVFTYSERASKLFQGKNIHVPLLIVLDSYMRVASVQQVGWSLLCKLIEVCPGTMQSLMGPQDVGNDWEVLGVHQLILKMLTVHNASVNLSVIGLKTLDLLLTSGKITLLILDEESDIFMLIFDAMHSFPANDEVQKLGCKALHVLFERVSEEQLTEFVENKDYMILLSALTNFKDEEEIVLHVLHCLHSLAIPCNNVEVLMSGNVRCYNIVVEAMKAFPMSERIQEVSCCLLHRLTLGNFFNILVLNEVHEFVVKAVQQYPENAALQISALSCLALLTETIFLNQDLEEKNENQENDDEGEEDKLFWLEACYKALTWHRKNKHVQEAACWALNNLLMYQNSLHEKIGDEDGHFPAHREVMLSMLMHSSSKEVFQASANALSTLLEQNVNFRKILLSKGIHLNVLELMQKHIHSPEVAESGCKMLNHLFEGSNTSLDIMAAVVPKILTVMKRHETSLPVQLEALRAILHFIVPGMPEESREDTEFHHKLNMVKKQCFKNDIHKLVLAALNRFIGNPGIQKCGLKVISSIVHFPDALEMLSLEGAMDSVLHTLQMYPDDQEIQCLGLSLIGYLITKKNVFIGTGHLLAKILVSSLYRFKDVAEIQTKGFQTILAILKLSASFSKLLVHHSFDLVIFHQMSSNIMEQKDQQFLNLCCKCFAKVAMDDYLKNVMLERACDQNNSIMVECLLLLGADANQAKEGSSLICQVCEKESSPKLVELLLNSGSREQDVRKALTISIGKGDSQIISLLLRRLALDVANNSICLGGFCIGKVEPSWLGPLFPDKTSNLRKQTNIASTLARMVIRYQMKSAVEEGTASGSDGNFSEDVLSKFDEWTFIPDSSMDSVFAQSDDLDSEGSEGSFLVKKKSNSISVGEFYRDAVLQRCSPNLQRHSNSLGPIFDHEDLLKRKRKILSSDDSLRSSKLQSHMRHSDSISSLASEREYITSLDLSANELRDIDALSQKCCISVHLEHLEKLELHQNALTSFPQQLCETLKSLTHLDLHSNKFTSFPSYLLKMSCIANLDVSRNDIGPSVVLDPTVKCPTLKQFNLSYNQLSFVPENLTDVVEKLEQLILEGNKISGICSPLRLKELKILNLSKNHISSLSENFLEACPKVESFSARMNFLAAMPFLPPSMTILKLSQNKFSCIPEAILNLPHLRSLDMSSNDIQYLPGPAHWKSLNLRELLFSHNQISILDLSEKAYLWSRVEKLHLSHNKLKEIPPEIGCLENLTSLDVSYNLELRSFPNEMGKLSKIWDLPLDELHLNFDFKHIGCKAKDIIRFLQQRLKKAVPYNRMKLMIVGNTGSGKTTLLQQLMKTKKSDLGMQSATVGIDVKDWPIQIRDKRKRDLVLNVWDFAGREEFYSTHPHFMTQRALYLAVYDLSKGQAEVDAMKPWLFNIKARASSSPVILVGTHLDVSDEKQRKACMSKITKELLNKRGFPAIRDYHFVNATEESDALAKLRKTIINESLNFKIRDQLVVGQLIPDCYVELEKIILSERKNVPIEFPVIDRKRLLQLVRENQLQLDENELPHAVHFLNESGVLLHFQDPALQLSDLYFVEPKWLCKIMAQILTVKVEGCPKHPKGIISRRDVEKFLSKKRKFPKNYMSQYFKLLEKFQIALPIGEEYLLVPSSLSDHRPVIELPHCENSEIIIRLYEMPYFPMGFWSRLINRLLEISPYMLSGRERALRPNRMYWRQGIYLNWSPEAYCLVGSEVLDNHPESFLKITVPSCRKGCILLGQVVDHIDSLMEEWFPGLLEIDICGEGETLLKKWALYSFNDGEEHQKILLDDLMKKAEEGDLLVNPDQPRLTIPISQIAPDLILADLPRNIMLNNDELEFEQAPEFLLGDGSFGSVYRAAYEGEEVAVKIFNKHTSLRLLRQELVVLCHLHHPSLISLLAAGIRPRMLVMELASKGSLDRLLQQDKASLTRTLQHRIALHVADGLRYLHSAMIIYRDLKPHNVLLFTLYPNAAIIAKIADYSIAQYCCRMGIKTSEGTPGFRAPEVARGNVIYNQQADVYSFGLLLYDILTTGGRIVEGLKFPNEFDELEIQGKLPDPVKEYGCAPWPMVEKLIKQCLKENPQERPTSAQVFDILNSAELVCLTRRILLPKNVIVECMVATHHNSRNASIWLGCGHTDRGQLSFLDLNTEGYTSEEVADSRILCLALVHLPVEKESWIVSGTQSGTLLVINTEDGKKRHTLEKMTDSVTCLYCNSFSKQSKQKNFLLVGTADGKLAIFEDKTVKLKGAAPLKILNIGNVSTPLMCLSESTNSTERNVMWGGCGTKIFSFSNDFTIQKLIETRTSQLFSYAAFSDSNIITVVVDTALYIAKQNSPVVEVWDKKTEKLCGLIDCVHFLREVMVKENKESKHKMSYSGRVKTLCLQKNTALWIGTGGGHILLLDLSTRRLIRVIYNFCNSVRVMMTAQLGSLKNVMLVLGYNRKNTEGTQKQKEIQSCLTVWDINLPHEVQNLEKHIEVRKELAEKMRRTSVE
# Sequence of RAF proto-oncogene serine/threonine-protein kinase (Homo sapiens) (P04049 whole entry): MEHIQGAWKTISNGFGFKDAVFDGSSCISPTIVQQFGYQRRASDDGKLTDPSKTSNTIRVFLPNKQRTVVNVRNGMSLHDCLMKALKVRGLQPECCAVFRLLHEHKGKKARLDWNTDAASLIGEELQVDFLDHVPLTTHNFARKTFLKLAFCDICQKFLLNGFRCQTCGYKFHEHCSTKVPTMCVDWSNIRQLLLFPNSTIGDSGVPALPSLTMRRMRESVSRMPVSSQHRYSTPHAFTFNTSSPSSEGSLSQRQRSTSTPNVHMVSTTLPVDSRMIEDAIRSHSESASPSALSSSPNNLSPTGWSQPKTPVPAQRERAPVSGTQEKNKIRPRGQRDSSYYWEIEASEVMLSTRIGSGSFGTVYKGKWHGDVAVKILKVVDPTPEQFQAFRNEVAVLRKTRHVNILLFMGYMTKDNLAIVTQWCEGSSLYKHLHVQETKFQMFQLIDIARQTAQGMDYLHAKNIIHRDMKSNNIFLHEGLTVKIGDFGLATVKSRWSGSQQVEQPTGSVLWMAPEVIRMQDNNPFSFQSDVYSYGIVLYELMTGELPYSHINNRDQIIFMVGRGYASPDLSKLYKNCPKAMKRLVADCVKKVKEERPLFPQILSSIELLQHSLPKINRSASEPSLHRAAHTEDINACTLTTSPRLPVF
# Sequence of Leucine-rich repeat serine/threonine-protein kinase 2 (Homo sapiens) (Q5S007 whole entry): as the sequence (Q5S007 whole entry G2019S) above, with S2019G counted along it
Structure (SMILES),inhibition [1] [%],inhibition [2] [%],inhibition [3] [%],inhibition [4] [%],inhibition [5] [%],inhibition [6] [%],inhibition [7] [%]
CCN1CCC(CC(=O)Nc2n[nH]c3nc(-c4cccs4)c(Br)cc23)CC1,1.23,-3.96,-0.76,-0.41,2.42,0.89,2.44
NC(=O)c1cccc(Nc2nccc(Nc3cccc4[nH]ncc34)n2)c1,-3.49,-3.26,3.19,0.85,8.7,4.42,30.9
Cn1cc(C=C2C(=O)Nc3cccnc32)c2ccccc21,–,6.41,5.04,8.55,20.8,15,55.4
CS(=O)(=O)CCNCc1nc(-c2ccc3ncnc(Nc4ccc(F)c(Cl)c4)c3c2)cs1,-0.82,0.41,1.35,2.13,5.82,1.31,2.37
COc1cc2ncn(-c3cc(OCc4ccccc4C(F)(F)F)c(C(N)=O)s3)c2cc1OC,-0.64,1.2,1.85,1.63,16.1,5.35,40.1
COC(=O)Nc1nc2cc(Oc3cccc(NC(=O)Nc4cc(C(F)(F)F)ccc4F)c3)ccc2[nH]1,–,3.51,-0.12,0.62,1.81,2.19,4.67
Cc1ccc(C(=O)NC2CCCCC2)cc1-c1ccc(C(=O)NCC2CC2)cc1,0.13,-1.27,1.67,6.21,6.84,3.47,3.31
O=C1NC(=O)C(N2CCc3ccccc32)=C1c1ccc(Cl)cc1,0.17,3.05,1.81,3.88,8.75,4.99,10.7
COc1cccc(-n2ncc3c(N/N=C/c4cccc(F)c4)ncnc32)c1,-6.84,3.28,1.56,-3.46,-0.49,0.79,2.23
COc1cc2ncn(-c3cc(OCc4ccccc4Cl)c(C(N)=O)s3)c2cc1OC,0.88,2.64,0.8,2.12,14.5,12,54.5
NS(=O)(=O)c1ccc(N/N=C2\C(=O)Nc3ccc(C(=O)NCCc4c[nH]cn4)cc32)cc1,–,-1.81,2.08,10.3,16.9,15.3,50
CCn1c(-c2nonc2N)nc2cncc(C(=O)N3CC[C@H](N)C3)c21,3.85,2.88,2.25,4.57,14.5,7.16,29.5
CCn1c(-c2nonc2N)nc2cnc(Oc3cccc(NC(=O)c4ccc(OCCN5CCOCC5)cc4)c3)cc21,6.03,3.17,1.66,0.83,9.41,4.44,29.3
O=C1NC(=O)C(c2ccc(Cl)cc2)=C1Nc1ccc(Cl)c(C(=O)O)c1,–,-1.49,-0.81,-0.67,0.65,1.27,3.84
c1cnn2ncc(-c3ccnc(Nc4ccc5c(c4)OCCO5)n3)c2c1,–,-2.01,7.85,12.2,19.8,16.6,61.4
NS(=O)(=O)c1cccc(-c2ccc3c(NC(=O)C4CC4)n[nH]c3c2)c1,-2.5,1.83,-0.64,-2.61,1.25,1.47,1.75
NC(=O)c1ccc(-c2nc(-c3ccccn3)c(-c3ccc4c(c3)OCO4)[nH]2)cc1,15.6,2.26,1.06,2.49,5.02,2.85,3.41

Structure (SMILES),inhibition [1] [%],inhibition [2] [%],inhibition [3] [%],inhibition [4] [%],inhibition [5] [%],inhibition [6] [%],inhibition [7] [%]
COc1ccc(COc2ccc(Cc3cnc(N)nc3N)cc2OC)cc1,–,1.04,0.89,4.88,5.38,3.29,5.32
CCn1c(-c2nonc2N)nc2cncc(C(=O)N3CCNCC3)c21,-2.31,2.74,3.54,1.69,0.35,3.72,7.17
Nc1ncnc2occ(-c3ccc(NC(=O)Nc4cc(C(F)(F)F)cc(C(F)(F)F)c4)cc3)c12,3.32,-4.93,1.16,9.63,16.7,4.56,26.1
CCCN1CCC=C(c2ccc(Nc3nc(Nc4ccccc4C(N)=O)c4cc[nH]c4n3)c(C)c2)C1,3.95,2.14,5.18,77.6,87.8,63.6,63.6
CC1=C(C(=O)Nc2ccc3[nH]ncc3c2)C(c2ccc3ccccc3c2)CC(=O)N1 (stereo unspecified),1.65,3.06,0.83,4.73,10.1,6.31,25
Nc1nc(-c2ccccn2)c(-c2ccc3ncccc3n2)s1,2.42,-3.29,1.27,2.15,4.38,1.86,5.88
CC1=C(C(=O)Nc2ccc3[nH]ncc3c2)C(c2ccc(F)cc2)NC(=O)N1 (stereo unspecified),-2.67,2.07,0.77,2.24,5.08,3.81,14.8
CS(=O)(=O)CCN(CC#N)Cc1ccc(-c2ccc3ncnc(Nc4ccc(OCc5cccc(F)c5)c(Cl)c4)c3c2)o1,-3.46,0.21,0.75,-6.54,-8.08,-3.2,-2.31
Nc1ncnc2occ(-c3ccc(NC(=O)Nc4cccc(C(F)(F)F)c4)cc3)c12,-2.58,2.03,2.34,17.1,57.9,13.1,42.8
Cc1nn(C)c2cc(N(C)c3ccnc(Nc4cccc(S(N)(=O)=O)c4)n3)ccc12,3.83,2.51,6.18,1.65,7,4.07,12.3
CN1CCC(C(=O)Nc2n[nH]c3nnc(-c4ccccc4)cc23)CC1,8.96,1.96,2.54,1.09,3.72,3.14,6.96
CCn1c(-c2nonc2N)nc2c(C#CC(C)(C)O)nc(OC[C@@H](N)c3ccccc3)cc21,3.8,-2.13,0.37,2.04,8.46,2.34,19.7
COc1ccccc1Nc1ncc(-c2ccccc2)o1,1.9,2.31,2.99,4.53,8.57,6.36,11.3
CN(C)c1cc2c(Nc3ccc4nc(Cc5ccccc5)[nH]c4c3)ncnc2cn1,-7.27,2.36,1.94,5.94,7.11,5.3,13.7
CCn1c(-c2nonc2N)nc2c(C#CC(C)(C)O)nc(CN3CCCC3)cc21,-7.96,3.31,-0.93,-0.1,1.92,0.81,3.54
COc1ccc(-c2nn3ncccc3c2-c2ccnc(Nc3ccc(Cl)c(C(F)(F)F)c3)n2)cc1,-8.01,2.17,0.42,0.37,1.12,2.99,3.98
Cc1cccc(-c2n[nH]cc2-c2ccc3ncccc3n2)n1,–,1.85,0.21,1.67,10.1,2.43,10.6
